Screening results (PubChem BioAssay)
Most compounds without a hit are left out; they make up all but 3.6% or so of the library.
mHTT CaM bind = inhibitors of human mutant huntingtin-calmodulin interaction. AlphaScreen His-mHTT/GST-CaM binding, luminescence. inhibition, % at 15 µM. 190,000 tested, 3.6% active. AID 1671202;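 further: 0% = both proteins with DMSO and 100% = one protein alone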
Target sequence (P42858 whole entry, looked up, stated change not applied): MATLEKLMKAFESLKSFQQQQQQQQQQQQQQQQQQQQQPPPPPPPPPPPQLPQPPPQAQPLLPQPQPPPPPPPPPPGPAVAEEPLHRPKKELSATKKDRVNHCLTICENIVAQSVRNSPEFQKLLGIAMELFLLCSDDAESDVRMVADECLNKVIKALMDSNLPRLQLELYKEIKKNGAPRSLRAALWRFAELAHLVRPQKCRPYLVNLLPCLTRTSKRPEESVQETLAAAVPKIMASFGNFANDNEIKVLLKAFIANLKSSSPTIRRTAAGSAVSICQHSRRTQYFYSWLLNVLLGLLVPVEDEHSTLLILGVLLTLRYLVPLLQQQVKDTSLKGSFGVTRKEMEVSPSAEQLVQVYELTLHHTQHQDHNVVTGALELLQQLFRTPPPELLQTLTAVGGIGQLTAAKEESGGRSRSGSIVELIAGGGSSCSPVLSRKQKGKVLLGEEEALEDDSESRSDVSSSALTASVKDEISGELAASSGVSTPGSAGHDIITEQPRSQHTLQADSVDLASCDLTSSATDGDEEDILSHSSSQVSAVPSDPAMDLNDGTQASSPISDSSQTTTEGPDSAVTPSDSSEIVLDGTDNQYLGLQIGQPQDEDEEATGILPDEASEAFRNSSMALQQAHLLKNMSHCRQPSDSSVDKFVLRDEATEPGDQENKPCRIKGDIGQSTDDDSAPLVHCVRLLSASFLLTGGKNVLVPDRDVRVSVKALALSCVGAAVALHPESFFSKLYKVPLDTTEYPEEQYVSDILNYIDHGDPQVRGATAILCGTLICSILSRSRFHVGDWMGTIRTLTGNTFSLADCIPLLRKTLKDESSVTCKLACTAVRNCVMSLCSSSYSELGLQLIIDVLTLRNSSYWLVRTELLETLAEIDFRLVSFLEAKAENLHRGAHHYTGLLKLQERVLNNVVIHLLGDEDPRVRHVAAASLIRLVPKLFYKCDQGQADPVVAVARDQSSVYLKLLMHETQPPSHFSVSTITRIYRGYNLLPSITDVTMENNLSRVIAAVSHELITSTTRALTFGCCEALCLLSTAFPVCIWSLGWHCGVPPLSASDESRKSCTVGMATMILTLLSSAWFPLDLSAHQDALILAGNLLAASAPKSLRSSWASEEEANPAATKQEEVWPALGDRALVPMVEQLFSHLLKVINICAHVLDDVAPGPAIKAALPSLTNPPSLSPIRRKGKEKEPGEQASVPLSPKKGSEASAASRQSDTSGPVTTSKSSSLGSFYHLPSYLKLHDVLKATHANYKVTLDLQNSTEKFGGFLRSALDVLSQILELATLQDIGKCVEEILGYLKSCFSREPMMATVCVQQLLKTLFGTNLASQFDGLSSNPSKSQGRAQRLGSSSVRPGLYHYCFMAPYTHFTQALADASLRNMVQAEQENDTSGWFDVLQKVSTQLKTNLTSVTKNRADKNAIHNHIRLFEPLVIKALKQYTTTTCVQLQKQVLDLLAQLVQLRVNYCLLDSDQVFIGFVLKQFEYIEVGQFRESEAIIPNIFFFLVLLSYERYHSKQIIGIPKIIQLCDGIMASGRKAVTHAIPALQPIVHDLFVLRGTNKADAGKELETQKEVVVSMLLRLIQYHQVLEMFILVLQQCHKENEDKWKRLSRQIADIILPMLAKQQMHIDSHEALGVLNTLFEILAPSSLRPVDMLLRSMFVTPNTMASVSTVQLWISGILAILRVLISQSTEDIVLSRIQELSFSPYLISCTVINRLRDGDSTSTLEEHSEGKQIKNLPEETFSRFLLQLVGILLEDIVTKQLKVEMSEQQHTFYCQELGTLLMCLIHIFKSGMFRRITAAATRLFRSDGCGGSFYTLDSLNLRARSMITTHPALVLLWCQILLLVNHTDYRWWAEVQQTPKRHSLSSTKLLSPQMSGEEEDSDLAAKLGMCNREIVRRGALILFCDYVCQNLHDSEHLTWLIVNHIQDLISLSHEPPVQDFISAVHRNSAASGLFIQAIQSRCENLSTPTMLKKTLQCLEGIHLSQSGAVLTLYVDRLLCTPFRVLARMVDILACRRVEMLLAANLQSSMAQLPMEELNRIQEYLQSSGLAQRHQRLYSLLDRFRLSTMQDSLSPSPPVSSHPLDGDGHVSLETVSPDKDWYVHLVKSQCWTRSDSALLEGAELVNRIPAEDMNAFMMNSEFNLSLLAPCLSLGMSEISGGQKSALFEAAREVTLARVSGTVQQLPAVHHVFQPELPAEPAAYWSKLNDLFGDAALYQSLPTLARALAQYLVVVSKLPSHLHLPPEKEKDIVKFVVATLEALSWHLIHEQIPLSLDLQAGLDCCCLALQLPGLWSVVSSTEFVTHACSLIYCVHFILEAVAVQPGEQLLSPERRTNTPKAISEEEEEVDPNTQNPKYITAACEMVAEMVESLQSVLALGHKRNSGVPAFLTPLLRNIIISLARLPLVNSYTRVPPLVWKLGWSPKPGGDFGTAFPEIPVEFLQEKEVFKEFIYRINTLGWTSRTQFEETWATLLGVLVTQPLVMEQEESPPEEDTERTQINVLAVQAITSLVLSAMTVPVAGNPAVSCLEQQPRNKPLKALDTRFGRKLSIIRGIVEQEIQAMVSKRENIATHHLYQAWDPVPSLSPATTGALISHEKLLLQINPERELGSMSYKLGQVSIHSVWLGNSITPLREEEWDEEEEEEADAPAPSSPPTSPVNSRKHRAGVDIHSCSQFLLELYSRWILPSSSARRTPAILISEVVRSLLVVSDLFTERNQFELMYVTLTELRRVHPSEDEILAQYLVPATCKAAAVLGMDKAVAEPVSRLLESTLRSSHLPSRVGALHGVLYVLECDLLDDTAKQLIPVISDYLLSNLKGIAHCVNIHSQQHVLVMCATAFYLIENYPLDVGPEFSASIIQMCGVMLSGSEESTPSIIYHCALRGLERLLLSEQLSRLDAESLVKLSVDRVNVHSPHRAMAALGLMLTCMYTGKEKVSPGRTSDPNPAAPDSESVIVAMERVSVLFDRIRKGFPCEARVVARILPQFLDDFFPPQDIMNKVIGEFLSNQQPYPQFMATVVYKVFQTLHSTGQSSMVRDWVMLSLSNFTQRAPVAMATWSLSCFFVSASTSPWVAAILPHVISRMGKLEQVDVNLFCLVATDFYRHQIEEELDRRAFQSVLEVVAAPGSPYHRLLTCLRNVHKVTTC
Pf apPOL block = Pf-apPOL DNA polymerase inhibition; 210,000 tested, 0.25% active; AID 1794808; inhibition, % at 10 µM; Recombinant Pf-apPOL, molecular beacon fluorescence, 1.5 h
Numbers without * were called inactive; i = inactive; x = no result shown; + = active, no number; ! = not active in a repeat. No stated cut-off is given here; in the data, active means inhibition above about 50%; inactive means the rest.

SMILES | mHTT CaM bind | Pf apPOL block
COCCNC(=O)c1cnn2c(C)c(Cc3ccc(F)cc3)c(C)nc12 | 19.0 | -8.6
COc1cc(/C=C2\C(=O)ON=C2C)ccc1OCc1cccc(F)c1 | 100.0* | 8.3
O=C(Nc1ccc([N+](=O)[O-])cc1)/C(=C/c1ccc(Cl)cc1)NC(=O)c1ccco1 | 14.8 | -5.4
CC1CCc2cc(F)ccc2N1C(=O)Nc1ccccc1Cl (stereo not drawn) | -30.4 | -2.1
Cc1ccc(S(=O)(=O)Nc2cccc3cccnc23)cc1 | 37.9 | -44.7
O=C(O)C1CCC(N2C(=O)C3C4C=CC(C4)C3C2=O)CC1 (stereo not drawn) | -10.0 | -3.1
Cc1cccc(C2CC(c3ccc(Br)cc3)Nc3nc(N)nn32)c1 (stereo not drawn) | 54.9* | 0.5
CC1CN(C(=O)c2c(F)cccc2F)CC1c1nc(-c2ccccc2)no1 (stereo not drawn) | -8.3 | -4.6
CC1(C(=O)NCc2ccc(F)cc2)CCCN(S(=O)(=O)c2ccc3c(c2)CCCC3)C1 (stereo not drawn) | 64.9* | -6.5
Oc1ccc(Br)c2c1NC(c1ccc(Cl)cc1)C1CC=CC21 (stereo not drawn) | 100.0* | -1.3
c1csc(CNc2ncnc3c2CCC3)c1 | 1.4 | -7.9
Cc1ccc(N2CCC(NC(=O)CC(C)(C)C)C2=O)cc1 (stereo not drawn) | -5.0 | -4.4
COCCNC(=O)C(=O)NCCc1ccc(Cl)cc1 | -13.7 | -9.8
CCN(CC)c1ccc(C2N(c3cc(Cl)ccc3OC)C(=O)C3CCCN32)cc1 (stereo not drawn) | 75.3* | -0.8
Cc1ccc(F)cc1S(=O)(=O)N1CCCC(C)(C(=O)NCc2ccc(F)cc2)C1 (stereo not drawn) | 7.9 | -6.2
COc1ccccc1CN1CCc2nc(Nc3ccc4c(c3)OCO4)ncc2C1 | 51.0* | -0.5
COc1ccccc1CN1CCN(C(=O)c2cc(OC)c(OC)c(OC)c2)CC1 | 6.0 | -1.7
CC1(C)CC(=O)C2=C(C1)Nc1nc(-c3ccccc3)nn1C2c1ccc(F)cc1 (stereo not drawn) | 78.0* | -1.0
O=C(NCCc1ccccc1)C1CCCC1 | -2.6 | -2.0
O=C(O/N=C/c1ccncc1)c1ccc2c(c1)OCCO2 | i | 10.2
COc1cc(C=C2Oc3c(CN4CCCCC4)c(O)cc(C)c3C2=O)cc(OC)c1OC | -1.8 | -27.0
O=[N+]([O-])c1ccc(-c2csc(Nc3cc(Cl)cc(Cl)c3)n2)cc1 | 2.4 | -0.4
CCOc1cccc(/C=C2/SC(c3ccc(C)cc3)=NC2=O)c1O | 6.0 | -1.1
Cc1nc(-c2cccnc2)nc2c1CCC(=O)N2CCN1CCCC1 | 22.7 | 57.9*
COc1cc(C=O)cc(I)c1OCc1ccc(F)cc1 | -14.8 | -8.2
SMILES | mHTT CaM bind | Pf apPOL block
O=C(NC1CC1)c1[nH]c2ccccc2c1N1CCCC1=O | 1.6 | -2.7
Cc1cc2nc(C(=O)Nc3cc(F)ccc3C)cc(C)n2n1 | -3.8 | -2.1
CCCc1cnc2c(c1SC(C(C)=O)C(=O)N(C)C)c(=O)n(C)c(=O)n2C (stereo not drawn) | -5.3 | -7.5
CC(C)c1ccc(C(=O)N2CCCC2COc2ccc(C(=O)N3CCOCC3)cc2)cc1 (stereo not drawn) | 9.8 | 52.1*
Cc1cc(NS(=O)(=O)c2ccc(NC(=O)C3CC3)cc2)nc(C)n1 | -3.0 | -5.1
O=C1CCCC2=C1C(c1cc(Br)ccc1O)C1C(=O)c3ccccc3C1=N2 (stereo not drawn) | 40.0 | -1.4
C=CCNC(=O)C(=O)Nc1ccc2c(c1)N(C(=O)C(C)C)CCC2 | -6.0 | -5.7
CC(C(=O)NCCN1CCCCC1)C1CCN(S(=O)(=O)c2cccs2)CC1 (stereo not drawn) | 6.7 | 2.8
O=C1Nc2ccccc2C12NN=C(c1ccccc1O)S2 (stereo not drawn) | 100.0* | -1.1
Cc1nccn1Cc1noc(-c2ccccc2Cl)n1 | -20.2 | -4.6
CC(C)C1C(=O)N(Cc2cn(CCC3OCCO3)nn2)CCS(=O)(=O)N1Cc1ccc(-c2ccc(F)nc2)cc1 (stereo not drawn) | 36.9 | 2.0
CCC1=NN(C(=O)c2cccc(Br)c2)C(O)(C(F)(F)F)C1 (stereo not drawn) | 4.0 | 0.9
OC(CSCc1cccc(C(F)(F)F)c1)C(O)CSCc1cccc(C(F)(F)F)c1 (stereo not drawn) | 100.1* | x
O=C1CCN(CCc2ccccc2)CCN1[C@H](CSc1ccc(Br)cc1)Cc1ccccc1 | 74.6*! | -3.2
CC(C)C[C@@H](CN=[N+]=[N-])N1CCN(CCc2ccccc2)CCC1=O | 71.0* | -6.5
O=C(Nc1nc2n(n1)C(c1ccccc1)C=C(c1ccccc1)N2)c1ccco1 (stereo not drawn) | 67.0* | -6.6
COc1ccccc1N1CCN(Cc2cc(OC)c(O)c([N+](=O)[O-])c2)CC1 | -1.8 | -7.1
COc1ccc(-n2nc3c(c2NC(=O)/C=C/c2ccco2)CSC3)cc1 | 77.0* | -9.2
Cc1ccc(C(=O)O)cc1-c1ccc(/C=C/[N+](=O)[O-])o1 | 30.0 | 7.6
Clc1cc(Cl)cc(N/N=C/c2ccccn2)c1 | i | x
Cc1ccnc(Nc2ccc(NCCNC(=O)c3c(F)cccc3F)nn2)c1 | 99.8* | -5.6
O=C(CSc1nc2ccccc2[nH]1)Nc1cc(C(F)(F)F)ccc1Cl | 50.0* | -3.8
Cc1nc(C)c(Cc2ccc(Cl)cc2)c(N2CCN(C(=O)C3CCOC3)CC2)n1 (stereo not drawn) | 63.8* | -1.9
O=C(NCCSc1c[nH]c2ccccc12)c1cc(Br)ccc1Cl | 24.0 | -6.6
COC(=O)Cc1cc(OC)c(OC)cc1[N+](=O)[O-] | 0.9 | -0.9
SMILES | mHTT CaM bind | Pf apPOL block
CN(C)c1ncncc1N1CCC(C(=O)N2CCC(Cc3ccccc3)CC2)CC1 | 50.5* | -4.0
Cc1ccc(C(=O)CN2C(C(=O)c3ccccc3)=C(N(C)C)c3ccccc3S2(=O)=O)c(C)c1 | 55.0* | 4.2
Cc1ccc(C2=C/C(=C\C=C\c3ccccc3)C(=O)O2)cc1 | 25.0 | 61.9*
Cc1n[nH]c(=O)c(N)c1[N+](=O)[O-] | -5.4 | 5.0
COc1ccc2c(c1)C1(NC(=O)c3ccccc3N1)C(=O)N2 (stereo not drawn) | 15.0 | -6.7
COc1ccccc1CC(=O)NCc1ccc(F)cc1 | -2.1 | -6.1
CCc1ccc(/C=C2\C(=O)Nc3ccc(Br)cc32)cc1 | 74.0* | -3.6
COCCn1cc2c3c(cccc31)CN(C(=O)Nc1cccc(F)c1)CC2 | 2.6 | 0.9
C=CCNC(=O)c1ccc(N2CCC3(CC2)OCCO3)c([N+](=O)[O-])c1 | 5.0 | -4.4
CCOc1ccccc1NC(=O)N1CCC2(CC1)Nc1ccccc1-n1cccc12 | 21.2 | -6.7
O=C1C(=Cc2ccc3c(c2)OCO3)Oc2cc(OC(=O)N3CCOCC3)ccc21 | 41.6 | -2.8
O=C(c1cc2sc(Br)cc2n1CC1CCCCO1)N1CCCC1 (stereo not drawn) | 70.3* | -13.1
CC(=O)NC1=NN(C(C)=O)C(C)(c2ccc(-c3ccccc3)cc2)S1 (stereo not drawn) | 51.0* | -5.1
O=C(NCCc1ccccc1)N1CCCC1c1nc(-c2ccccc2)no1 (stereo not drawn) | 0.5 | 0.3
CC(=Cc1ccccc1)C=C1SC(=S)N(C(CCC(=O)O)C(=O)O)C1=O (stereo not drawn) | 10.9 | -141.6
Cc1ccccc1Nc1nccc(C2CCCN(C(=O)c3ccco3)C2)n1 (stereo not drawn) | 21.4 | -4.0
COc1cccc2c(=O)c(CN3CCCCC3)c(C)[nH]c12 | -2.0 | -2.9
Cc1cc(C(=O)Nc2nnc(-c3ccno3)o2)no1 | 1.4 | 9.1
Cn1cnnc1SCC(=O)c1cccs1 | -4.7 | 98.4*
O=S(=O)(c1ccc2c(c1)OCCO2)N1CCCn2nc(-c3cccs3)cc2C1 | -4.6 | 0.3
COc1ccc(C2CC(c3ccc(-c4ccccc4)cc3)Nc3nnnn32)cc1 (stereo not drawn) | 64.0* | -7.2
